Data: PMC5540273 (PLoS ONE, 2017)

How the values were obtained:
Conditions in all cases: concentration: 1 μM, replicates: in singlicate; n = 1
HASPIN = system: T1, HASPIN
T1 construct: gene GSG2

HCK = system: HCK
HIPK1 = system: HIPK1
HIPK2 = system: HIPK2
HIPK3 = system: HIPK3
HIPK4 = system: HIPK4
HPK1 = system: HPK1
HUNK = system: HUNK
ICK = system: ICK
IGF1R = system: IGF1R
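Further: KINOMEscan kinase panel screen.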

SMILES	%Inh (HASPIN) [%]	%Inh (HCK) [%]	%Inh (HIPK1) [%]	%Inh (HIPK2) [%]	%Inh (HIPK3) [%]	%Inh (HIPK4) [%]	%Inh (HPK1) [%]	%Inh (HUNK) [%]	%Inh (ICK) [%]	%Inh (IGF1R) [%]
Cn1cc(-c2cnc(N)c3c(-c4ccc5c(c4)CCN5C(=O)Cc4ccccc4)csc23)cn1 [GSK2593074]	0	86	21	0	7	0	94	0	100	0
Fc1cc(Cl)ccc1Nc1ccnc2cc(-c3ccc(CN4CCSCC4)o3)ccc12 [GW560106]	28	95.3	3	0	0	0	20	71	0	25
O=C(Nc1n[nH]c2nc(-c3ccccc3)ccc12)C1CC1 [SB-708999]	0	7	0	29	0	8	54	0	4	6
COc1cccc2c(-c3ccncc3)c(-c3ccc(F)cc3)nn12 [GW468513]	15	0	0	0	10	4	37	18	9	9
COC(=O)Nc1nc2ccc(Oc3ccc(CC(=O)Nc4cc(C(F)(F)F)ccc4F)cc3)cc2[nH]1 [GW680903]	0	0	0	0	0	0	60	15	0	0
O=C(O)C(F)(F)F.O=c1[nH]ccc2nc(N[C@@H]3CCNC3)nc(Nc3cc(Cl)cc(Cl)c3)c12 [GSK2188764]	86	0	27	6	54	0	95.7	0	12	0
COc1ccc(C)c(Nc2ccnc(Nc3ccc(-c4cnc[nH]4)cc3)n2)c1.Cl [GW784041]	0	63	48	0	0	30	0	0	0	12
CSc1ccc(NC2=C(c3ccc(Cl)cc3)C(=O)NC2=O)cc1 [SB-317658]	0	32	2	3	7	6	9	4	19	3
CS(=O)(=O)c1cccc(CNc2nc(Nc3ccc4c(c3)CCC(=O)N4)ncc2C(F)(F)F)c1	0	0	31	3	0	22	41	0	0	5
O=C(Nc1n[nH]c2nc(-c3cccc(O)c3)ccc12)C1CC1 [SB-711805]	45	15	57	27	31	7	0	0	53	0
Cc1ccccc1CC(=O)N1CCc2cc(-c3cn(C)c4ncnc(N)c34)ccc21 [GSK2603346]	0	13	0	0	1	0	74	0	0	0
CN(c1ccc(F)c(NC(=O)c2cccc(OC(C)(C)C#N)c2Cl)c1)c1ccc2nc(NC(=O)C3CC3)sc2n1	27	90	0	0	0	0	0	1	0	0
Fc1cc(Cl)ccc1Nc1ccnc2cc(-c3ccc(CN4CCOCC4)o3)ccc12 [GW560109]	0	96.7	0	0	26	0	27	62	0	12
CN(c1ccc(NC(=O)Nc2cccc(Cl)c2)cc1)c1ccnc(N)n1.Cl [GW830707]	32	0	0	18	0	79	0	51	7	0
COC(=O)Nc1nc2cc(Oc3ccc(NC(=O)Nc4cccc(SC)c4)cc3)ccc2[nH]1.Cl [GW697999]	0	12	5	0	1	36	30	28	0	5
Nc1ncnc2scc(-c3ccc(NC(=O)Cc4cc(F)ccc4F)cc3)c12.O=C(O)C(F)(F)F [SB-731254-M]	0	66	18	23	26	2	44	0	12	0
CCOc1nccc(-c2c(-c3ccc(F)cc3)ncn2C2CCNCC2)n1 [SB-249175]	0	0	59	44	44	6	12	0	65	0
COc1ccc(NC(=O)c2ccoc2)cc1-c1ccc(C(=O)NCC2CC2)cc1 [GW810437]	23	26	5	18	7	6	0	31	13	0
Cn1cc(-c2ccc3c(c2)CCN3C(=O)Cc2cc(F)cc(C(F)(F)F)c2)c2c(N)ncnc21 [GSK2635225]	9	0	16	0	17	13	31	9	0	30
O=C(O)C(F)(F)F.O=c1[nH]ccc2nc(N[C@@H]3CCNC3)nc(Nc3ccc4c(c3)S(=O)(=O)CC4)c12 [GSK2181306]	90	59	75	84	93.3	56	96.7	0	68	19
Cc1cccc(Nc2nc(NCCN)ncc2C(N)=O)c1 [GSK1292139]	56	25	0	0	7	0	85	0	13	0
COc1cccc(NC(=O)NCCNc2ccnc(Nc3ccc(F)cc3)n2)c1 [GSK1379879]	0	0	0	0	7	0	34	11	10	0

SMILES	%Inh (HASPIN) [%]	%Inh (HCK) [%]	%Inh (HIPK1) [%]	%Inh (HIPK2) [%]	%Inh (HIPK3) [%]	%Inh (HIPK4) [%]	%Inh (HPK1) [%]	%Inh (HUNK) [%]	%Inh (ICK) [%]	%Inh (IGF1R) [%]
NCCC(NC(=O)c1cc(Br)c(-c2ccnc3[nH]ccc23)s1)c1ccccc1.O=C(O)C(F)(F)F.O=C(O)C(F)(F)F (centres unmarked) [GSK1307810]	97.6	0	53	9	67	93.3	69	0	0	0
CN(c1ccc(NC(=O)N2CCN(CCCN3CCOCC3)CC2)cc1)c1ccnc(Nc2ccc(CS(C)(=O)=O)cc2)n1.Cl [GW830899]	0	12	45	0	0	20	47	0	95.9	1
Cc1cc(-c2c(-c3ccc(F)cc3)ncn2CCCN2CCOCC2)nc(N)n1 [SB-222517]	0	27	44	0	18	0	12	0	0	10
Cl.Cl.NCC(NC(=O)c1cc(-c2cccnc2)c(-c2ccnc3[nH]ccc23)s1)c1ccccc1 (centres unmarked) [GSK1323434]	96.4	0	69	67	86	64	59	0	4	0
Cc1ccc(NC(=O)c2ccnc(N3CCCCC3)c2)cc1-c1ccc(C(=O)NCC2CC2)cc1 [GW775610]	0	0	11	9	0	0	24	0	25	0
CCn1c(-c2nonc2N)nc2c(-c3ccccc3)ncc(OCCCN)c21.O=C(O)C(F)(F)F.O=C(O)C(F)(F)F [GSK260205]	9	0	0	0	38	0	0	0	10	0
Cc1cc(-c2ccnc(Nc3cccc(C#N)c3)n2)cc(C)c1O [GSK1440913]	60	0	98.3	98.9	98.2	88	65	43	79	0
CCNc1nccc(-c2c(-c3ccc(F)cc3)ncn2C2CCN(C)CC2)n1	0	0	39	70	66	0	0	0	0	0
O=C(Nc1c(F)cccc1F)c1cc(C(=O)c2ccccc2F)c[nH]1 [GSK1326180]	22	0	0	44	0	0	50	24	0	18
O=C(Nc1n[nH]c2nc(-c3ccccc3O)ccc12)C1CC1 [SB-711880]	0	0	27	7	0	0	0	0	26	0
CC(C)NCC(Cc1ccccc1)NC(=O)c1cc(Br)c(-c2ccnc3[nH]ccc23)s1.Cl.Cl (centres unmarked) [GSK1383281]	89	0	30	0	35	91.6	44	0	11	4
CC(C)c1nc(-c2ccc(F)c(NS(=O)(=O)c3c(F)cccc3F)c2)c(-c2ccnc(Nc3ccc(N4CCOCC4)nc3)n2)s1 [GSK1804250]	18	98.4	17	0	30	72	56	7	0	8
CCNC(=O)/C=C/c1n[nH]c2cc(Sc3ccccc3C(=O)NC)ccc12	14	7	23	2	22	0	8	0	0	10
O=C1NC(=O)C(c2ccccc2Cl)=C1Nc1cccc(Cl)c1 [SB-342409]	0	0	0	0	2	3	49	0	45	20
Cc1ccc(C)c(NC(=O)Nc2ccc(C)c(-c3ccc(C(=O)Nc4ccncc4)cc3)c2)c1 [GSK1398473]	0	92.4	0	0	12	0	36	0	8	0
COc1cc(Nc2nccc(N3CCC(NC(=O)Nc4ccc5c(c4)OCO5)C3)n2)cc(OC)c1OC (centres unmarked) [GSK1379766]	0	0	0	0	16	0	78	0	26	0
Cc1ccc(NC(=O)c2cccc(N3CCCCC3)c2)cc1-c1ccc(C(=O)NCC2CC2)cc1 [GSK1917008]	0	0	0	0	14	17	38	0	23	9
CCn1cnc2c(NCc3ccccc3)ncnc21 [SKF-96418]	10	9	27	9	33	33	0	48	0	0
CN(C)CCNS(=O)(=O)c1ccc(-c2ccnc3[nH]ccc23)cc1 [GSK977620]	84	0	82	82	90.5	43	42	0	5	2
Cc1ccc(O)cc1Nc1ccnc2ccc(C(C)(C)C)cc12 [GW856805]	44	93.8	20	0	28	0	0	0	37	0
Cc1nn2c(=O)cc(N3CCO[C@H](C)C3)nc2n1Cc1cccc(Cl)c1Cl [GSK2373693]	3	22	10	30	78	0	25	0	15	10
CN(C)CCOc1ccc(-c2cc(-c3ccc(Cl)c(O)c3)c(-c3ccncc3)[nH]2)cc1.Cl.Cl [SB-684387]	18	51	2	0	1	4	39	0	0	0

SMILES	%Inh (HASPIN) [%]	%Inh (HCK) [%]	%Inh (HIPK1) [%]	%Inh (HIPK2) [%]	%Inh (HIPK3) [%]	%Inh (HIPK4) [%]	%Inh (HPK1) [%]	%Inh (HUNK) [%]	%Inh (ICK) [%]	%Inh (IGF1R) [%]
COc1ccc(C2=C(Nc3cccc(O)c3)C(=O)NC2=O)cc1 [SB-390766]	0	41	0	2	63	93.5	36	0	10	0
COc1cccc(CC(=O)N2CCc3cc(-c4cn(C)c5ncnc(N)c45)ccc32)c1 [GSK2608899]	0	0	0	0	22	56	55	3	6	17
Cl.N#CCc1ccc(Nc2nccc(Nc3ccc(Oc4ccccc4)cc3)n2)cc1 [GW639905]	0	94.7	0	0	14	0	36	0	0	0
CN1CCN(Cc2ccc(NC(=O)Nc3ccc(N(C)c4ccnc(Nc5ccc(CS(C)(=O)=O)cc5)n4)cc3)cc2)CC1.Cl [GW827654]	19	47	83	82	91.9	90.9	99.6	0	71	0
CC(C)c1nc(-c2cccc(NS(=O)(=O)c3c(F)cccc3F)c2)c(-c2ccnc(Nc3ccc(N4CCOCC4)nc3)n2)s1.Cl [GSK1723980]	0	98.3	93.2	57	69	83	55	0	32	0
CN(C)c1ncnc2nc[nH]c12 [SKF-31736]	0	3	23	12	15	0	0	0	0	0
Nc1cccc(-c2ccc3c(N)n[nH]c3c2)c1 [GSK2193613]	90.5	0	0	0	100	0	48	23	0	8
CN(c1ccc2c(c1)nc(NCc1ccccc1)n2C)c1ccnc(Nc2ccc(CS(C)(=O)=O)cc2)n1.Cl [GW811603]	3	49	41	46	0	38	72	0	29	6
COc1cccc(C2=C(Nc3cccc(O)c3)C(=O)NC2=O)c1 [SB-390771]	4	0	0	0	29	0	51	0	3	19
Cc1ccc(NC(=O)c2ccc(Cl)c(Cl)c2)cc1-c1ccc(C(=O)Nc2ccncc2)cc1 [GSK1398460]	0	9	0	0	17	0	40	25	0	19
N#CC1(c2cccc(C(=O)Nc3cccc(Oc4ccc5nc(NC(=O)C6CC6)sc5n4)c3)c2)CC1	38	98.3	6	0	0	78	40	32	0	0
CNc1nccc(-c2ccc3c(N)n[nH]c3c2)n1 [GSK2206003]	93	0	34	0	37	42	55	0	0	22
Cc1ccc(-c2ccc3occ(-c4ccc(S(C)=O)cc4)c3c2)nn1 (centres unmarked)	42	0	42	2	0	0	0	0	0	0
c1ccc(Oc2ccc(Nc3ccnc4cc(-c5ccc(CN6CCCCC6)o5)ccc34)cc2)nc1 [GW567143]	6	79	0	0	8	0	20	0	0	15
Cc1ccc(O)cc1Nc1ccnc2cc(-c3ccc(CN4CCCCC4)o3)ccc12 [GW557777]	0	99.4	0	0	0	0	37	32	0	0
Cc1cccc(Nc2nc(N[C@H]3CCCC[C@H]3N)ncc2C(N)=O)c1.Cl [GSK986310]	18	0	0	0	21	0	79	0	16	0
Cc1ccc(Nc2ccnc(Nc3ccc(C)c(F)c3)n2)cc1O.Cl [GW582868]	10	29	0	0	0	4	30	0	2	0
COc1cc(Nc2nccc(N3CCC(NS(=O)(=O)c4ccc(NC(C)=O)cc4)CC3)n2)cc(OC)c1OC [GSK1379825]	0	0	0	0	15	0	86	0	0	0
N#Cc1cnc2cc(-c3cnc(CNCCN4CCOCC4)s3)ccc2c1Nc1ccc(Oc2ccccc2)cc1 [GW664114]	0	99	0	0	17	0	89	12	0	17
COC(=O)Nc1nc2ccc(Oc3ccc(NC(=O)Nc4cc(C(F)(F)F)ccc4F)cc3)cc2[nH]1.Cl [GW654607]	12	51	8	0	10	92	57	8	11	2
CC(C)(C)c1ccc(C(=O)Nc2cn3cc(-n4ccnc4)ccc3n2)cc1	7	18	32	28	12	21	0	0	0	0
